Data: PubChem BioAssay (Tox21)
Inconclusive results are not listed. Active and inactive are the calls of the source. Unless noted, the call rests on the fitted dose curve; in most records, active means well fitted curve in the direction sought with a large enough effect in the repeat runs; inconclusive means weak or mixed curves; inactive means no such curve, though single readings can be large; an effect the other way counts as inactive or inconclusive.

Legend:
[1] = qHTS assay to identify small molecule agonists of the RXR signaling pathway - cell viability counter screen (AID 1159529); further: nearly all actives have a fitted effect of over 50% in size
Outline: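 RXR-alpha-UAS-bla HEK 293T cells in medium with 2% charcoal-stripped FBS were pre-incubated 5 hr, then compound-treated 16 hr at 37 C. Viability was read by CellTiter-Glo luminescence in the same wells as the beta-lactamase assay, with tetraoctyl ammonium bromide as positive control.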

[2] = qHTS assay to identify small molecule antagonists of the retinoid acid receptor (RAR) signaling pathway - cell viability counter screen (AID 1159551); further: nearly all actives have a fitted effect of over 35% in size
Outline: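 Following overnight attachment, C3RL4 reporter cells received DMSO-dissolved compounds and then retinol (1 uM final). Six hours later at 37 C, ATP content was measured by CellTiter-Glo luminescence.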

[3] = qHTS assay to identify small molecule antagonists of the retinoic acid receptor (RAR) signaling pathway (AID 1159552; further: nearly all actives have a fitted effect of over 50% in size)
Outline: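 Retinol signaling pathway inhibitors screened in C3RL4 RARE-luciferase reporter cells seeded overnight at 37 C, then compounds added with 1 uM (final) retinol as pathway substrate. After 6 hr at 37 C, luciferase luminescence read after 30 min at room temperature.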

[4] = qHTS assay to identify small molecule agonists of the retinoic acid receptor (RAR) signaling pathway (AID 1159553); details: C3RL4 RARE luciferase reporter, agonist, 6 h; activation: at 73.3 µM (top of the series)
Outline: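 Cell line C3RL4, RARE luciferase reporter. Treatment: compounds in DMSO, 6 hr, 37 C, 5% CO2, after overnight plating. Detection: luminescence, 30 min RT after reagent.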

[5] = qHTS assay to identify small molecule antagonists of the estrogen related receptor (ERR) signaling pathway from Tox21 library - cell viability counter screen (AID 1224834); further: nearly all actives have a fitted effect of over 30% in size
Outline: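 Viability readout (CellTiter-Fluor fluorescence, 30 min at 37 C) multiplexed with the ERR assay; cells treated 17.5 h at 37 C with compounds delivered in DMSO.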

[6] = molecular target: Luciferin 4-monooxygenase (Photinus pyralis) (UniProt P08659); assay: qHTS assay to identify small molecule inhibitors of firefly luciferase (AID 1224835); further: nearly all actives have a fitted effect of over 25% in size
Sequence of Luciferin 4-monooxygenase (Photinus pyralis) (P08659 whole entry, looked up): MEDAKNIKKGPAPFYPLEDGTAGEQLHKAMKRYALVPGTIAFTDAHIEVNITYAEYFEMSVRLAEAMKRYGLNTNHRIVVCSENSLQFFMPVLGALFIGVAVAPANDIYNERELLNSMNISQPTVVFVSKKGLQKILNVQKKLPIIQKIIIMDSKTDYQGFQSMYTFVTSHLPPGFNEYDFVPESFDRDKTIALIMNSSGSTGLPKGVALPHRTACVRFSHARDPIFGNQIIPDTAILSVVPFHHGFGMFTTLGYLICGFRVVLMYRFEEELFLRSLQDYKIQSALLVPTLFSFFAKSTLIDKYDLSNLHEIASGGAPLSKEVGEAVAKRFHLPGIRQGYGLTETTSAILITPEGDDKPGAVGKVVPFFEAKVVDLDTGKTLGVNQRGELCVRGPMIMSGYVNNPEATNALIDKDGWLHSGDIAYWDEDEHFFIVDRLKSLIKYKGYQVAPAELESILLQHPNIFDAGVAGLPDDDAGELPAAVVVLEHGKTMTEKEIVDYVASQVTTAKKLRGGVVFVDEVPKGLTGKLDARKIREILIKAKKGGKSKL
Outline: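 Biochemical qHTS: compounds run as interplate titrations against purified firefly enzyme, with D-luciferin and ATP each at its KM concentration. Light output recorded by CCD imaging.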

[7] = qHTS assay to identify small molecule agonists of the constitutive androstane receptor (CAR) signaling pathway - cell viability counter screen (AID 1224836); further: nearly all actives have a fitted effect of over 45% in size
Outline: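 HepG2 cells stably carrying hCAR and a CYP2B6-2.2kb reporter; 15-concentration compounds plus PK11195 (final 0.75 uM), 23 hr at 37 C/5% CO2. Viability read by CellTiter-Fluor fluorescence.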

[8] = qHTS assay to identify small molecule antagonists of the constitutive androstane receptor (CAR) signaling pathway - cell viability counter screen (AID 1224837); further: nearly all actives have a fitted effect of over 45% in size
Outline: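 Fluorescence from CellTiter-Fluor served as the viability signal. Human hepatoma HepG2 cells stably bearing hCAR and CYP2B6-2.2kb received compound plus CITCO (50 nM final) for 23 hr.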

[9] = qHTS assay to identify small molecule antagonists of the estrogen related receptor signaling pathway with the pleiotropic PPARgamma coactivator (PGC) from Tox21 10K library - cell viability counter screen (AID 1224840; active means well fitted cell-killing curve with a large enough effect in the repeat runs, not every such curve was filed as active; further: nearly all actives have a fitted effect of over 40% in size)
Outline: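 Compounds in DMSO, alongside positive and negative controls, were pinned onto PGC/ERR cells (2,000 per well). Exposure lasted 17.5 hours at 37 C, followed by a 30-minute CellTiter-Fluor incubation and fluorescence reading.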

[10] = molecular target: Thyrotropin receptor (Homo sapiens) (UniProt P16473); assay: qHTS assay to identify small molecule agonists of the thyroid stimulating hormone receptor (TSHR) signaling pathway (AID 1224843; calls by dose curve; further: nearly all actives have a fitted effect of over 45% in size)
Sequence of Thyrotropin receptor (Homo sapiens) (P16473 whole entry, looked up): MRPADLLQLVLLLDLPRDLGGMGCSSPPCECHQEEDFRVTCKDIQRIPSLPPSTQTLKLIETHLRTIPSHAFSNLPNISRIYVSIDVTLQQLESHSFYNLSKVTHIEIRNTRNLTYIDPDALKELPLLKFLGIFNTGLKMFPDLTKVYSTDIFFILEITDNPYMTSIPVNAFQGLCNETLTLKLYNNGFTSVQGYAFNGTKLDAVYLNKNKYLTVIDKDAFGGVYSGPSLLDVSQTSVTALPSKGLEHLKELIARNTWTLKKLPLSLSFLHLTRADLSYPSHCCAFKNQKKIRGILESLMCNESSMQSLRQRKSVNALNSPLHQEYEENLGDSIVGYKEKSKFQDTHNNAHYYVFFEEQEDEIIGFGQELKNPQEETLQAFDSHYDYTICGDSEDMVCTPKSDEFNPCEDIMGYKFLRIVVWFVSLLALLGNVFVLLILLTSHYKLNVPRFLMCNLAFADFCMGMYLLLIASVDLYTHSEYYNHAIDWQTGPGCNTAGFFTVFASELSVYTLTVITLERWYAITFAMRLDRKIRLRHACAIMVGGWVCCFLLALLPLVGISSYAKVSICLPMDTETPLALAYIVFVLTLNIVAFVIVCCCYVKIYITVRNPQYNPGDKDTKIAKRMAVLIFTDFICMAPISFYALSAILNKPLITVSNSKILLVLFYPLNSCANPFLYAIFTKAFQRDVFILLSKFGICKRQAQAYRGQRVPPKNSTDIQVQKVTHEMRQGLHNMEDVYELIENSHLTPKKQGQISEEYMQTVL
Outline: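 TSHR-HEK293 cells in agonist mode, 30 min room-temperature step, then cAMP measured by competitive HTRF (cAMP-d2 with anti-cAMP cryptate) after 1 h at room temperature. Tested at 15 concentrations in triplicate.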

[11] = qHTS assay to identify small molecule agonists of the hypoxia (HIF-1) signaling pathway - cell viability counter screen (AID 1224844; calls by dose curve; further: nearly all actives have a fitted effect of over 50% in size)
Outline: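 Luminescent ATP content (CellTiter-Glo, 30 min, room temperature) served as the viability measure in HRE-bla ME-180 cells exposed to compounds for 17 hrs in low-serum medium (0.5% dialyzed FBS).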

[12] = qHTS assay to identify small molecule agonists of H2AX (AID 1224845; active means well fitted activation curve with a large enough effect in the signal ratio in the repeat runs, not every such curve was filed as active; the % refers to the signal ratio)
Outline: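 Wild-type CHO-K1 cells, plated overnight, exposed 3hr at 37C to 15 concentrations (0.76% DMSO final). Lysed, then HTRF anti-pH2AX (S139) cryptate and anti-H2AX-d2 antibodies, 24 hr room temperature; 665/620 nm emission read.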

[13] = qHTS assay to identify small molecule agonists of the hypoxia (HIF-1) signaling pathway (AID 1224846; active means well fitted activation curve with a large enough effect in the signal ratio in the repeat runs, not every such curve was filed as active; the % refers to the signal ratio)
Outline: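 Measured by blue/green FRET after loading CCF4-AM: beta-lactamase expressed from a hypoxia response element in ME-180 cells. Test agents were delivered in DMSO and left 17 hrs; cells had been plated 5 hrs earlier in low-serum (0.5% dialyzed FBS) medium.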

[14] = qHTS assay to identify small molecule agonists of H2AX - cell viability counter screen (AID 1224847; calls by dose curve; further: top concentration of the series differs between compounds; nearly all actives have a fitted effect of over 30% in size)
Outline: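 CHO-K1 cells plated overnight at 37C, then exposed 3 h at 37C to compounds at 15 concentrations (0.76% DMSO final). Viability by CellTiter-Glo luminescence after 30 min at room temperature.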

[15] = qHTS assay to identify small molecule antagonists of the estrogen related receptor signaling pathway with the pleiotropic PPARgamma coactivator (PGC) from Tox21 10K library (AID 1224841; call rule not given here; further: actives are mostly falling curves and most rising ones were filed inactive; nearly all actives have a fitted effect of over 50% in size)
Outline: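 Compound exposure ran 18 hours at 37 C in PGC/ERR cells (2,000/well) that had first rested 6 hours in a 37 C/5% CO2 incubator. Luciferase activity was then detected with One-Glo after a 30-minute room-temperature step.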

[16] = qHTS assay to identify small molecule agonists of the estrogen related receptor signaling pathway with the pleiotropic PPARgamma coactivator (PGC) from Tox21 10K library (AID 1224842); further: nearly all actives have a fitted effect of over 15% in size
Outline: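 PGC/ERR reporter cell line, 2,000 cells per well, incubated 6 h at 37 C before 23 nL compound in DMSO was added. After 18 h at 37 C, One-Glo luminescence read following 30 min at room temperature.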

[17] = qHTS assay to identify small molecule antagonists of the estrogen related receptor (ERR) signaling pathway from Tox21 library (AID 1224848); further: nearly all actives have a fitted effect of over 50% in size; further: potency means the concentration at half of the fitted maximal effect
Outline: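 ERR reporter cell line (from NTP) seeded 2,000 cells/well, rested 6 h at 37 C/5% CO2, then pin-dosed with compounds in DMSO. After 18 h at 37 C, ONE-Glo added; luminescence read after 30 min at room temperature.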

[18] = molecular target: Nuclear receptor subfamily 1 group I member 3 (Homo sapiens) (UniProt Q14994); assay: qHTS assay to identify small molecule agonists of the constitutive androstane receptor (CAR) signaling pathway (AID 1224839);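 further: HepG2 cells stably carrying human CAR and a CYP2B6 luciferase reporter; nearly all actives have a fitted effect of over 15% in size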
Sequence of Nuclear receptor subfamily 1 group I member 3 (Homo sapiens) (Q14994 whole entry, looked up): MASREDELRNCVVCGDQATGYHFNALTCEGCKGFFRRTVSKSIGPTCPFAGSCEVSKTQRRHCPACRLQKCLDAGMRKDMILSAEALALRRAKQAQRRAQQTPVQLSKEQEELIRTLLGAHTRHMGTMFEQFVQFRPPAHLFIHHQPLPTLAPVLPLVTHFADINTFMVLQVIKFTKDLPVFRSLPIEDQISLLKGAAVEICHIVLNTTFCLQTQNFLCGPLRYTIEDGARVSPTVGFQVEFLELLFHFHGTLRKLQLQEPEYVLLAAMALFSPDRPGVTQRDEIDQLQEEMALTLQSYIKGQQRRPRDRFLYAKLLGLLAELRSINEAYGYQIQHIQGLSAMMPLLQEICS
Outline: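 HepG2 cells stably co-transfected with hCAR and a CYP2B6-2.2kb luciferase reporter; compounds at 15 concentrations with 0.75 uM PK11195 present. After 24 hr at 37 C, luciferase read by ONE-Glo luminescence.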

[19] = molecular target: Nuclear receptor subfamily 1 group I member 3 (Homo sapiens) (UniProt Q14994); assay: qHTS assay to identify small molecule antagonists of the constitutive androstane receptor (CAR) signaling pathway (AID 1224838);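 further: HepG2 cells stably expressing hCAR with CYP2B6 luciferase reporter stimulated by CITCO; nearly all actives have a fitted effect of over 40% in size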
Outline: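 Quantitative HTS in double-stable HepG2-CYP2B6-hCAR cells. After 4 h plating, cells get compound (15 concentrations) and CITCO at 50 nM final, incubate 24 h at 37 C, then ONE-Glo luminescence is read.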
On the % scale 0 is the no-effect control and ±100 the full control effect.

C=C[Si](C)(C)O[Si](C)(C)C=C
inactive: outcome [1] | outcome [2] | Potency [3] | Potency [4] | Potency [5] | Potency [6] | outcome [7] | Potency [8] | outcome [9] | outcome [10] | outcome [11] | outcome [12] | outcome [13] | Potency [14]

CCCCCCCCCCCCCCCCCCN(C)C
inactive: outcome [1] | outcome [2] | Potency [3] | Potency [4] | Potency [5] | Potency [6] | outcome [7] | Potency [8] | outcome [9] | Potency [15] | outcome [16] | outcome [10] | outcome [11] | outcome [12] | outcome [13] | Potency [14] | Potency [17]

COc1ccc(NS(=O)(=O)c2ccc(N)cc2)nn1
inactive: outcome [1] | Potency [3] | Potency [4] | Potency [5] | Potency [6] | outcome [7] | Potency [8] | outcome [9] | Potency [15] | outcome [16] | outcome [10] | outcome [12] | Potency [14] | Potency [17]

CCCC(C)CC (configuration not stated)
inactive: outcome [1] | outcome [2] | Potency [3] | Potency [4] | Potency [5] | Potency [6] | outcome [7] | Potency [8] | outcome [9] | outcome [10] | outcome [11] | outcome [12] | outcome [13] | Potency [14]

NCCc1ccn[nH]1
inactive: outcome [1] | Potency [3] | Potency [4] | Potency [6] | outcome [7] | Potency [8] | outcome [9] | outcome [10] | outcome [11] | outcome [12] | Potency [14]

Cc1cc(C)cc([N+](=O)[O-])c1
inactive: outcome [1] | outcome [2] | Potency [3] | Potency [4] | Potency [6] | outcome [7] | Potency [8] | outcome [9] | outcome [10] | outcome [11] | outcome [12] | outcome [13] | Potency [14]

Cc1nc(C)nc(N2C[C@@H](C)N(c3ccnc([C@@H](C)O)n3)[C@@H](C)C2)n1
active: Potency [17] 13.3 µM
inactive: outcome [1] | Potency [3] | Potency [4] | Potency [5] | Potency [6] | outcome [7] | Potency [8] | outcome [9] | outcome [16] | outcome [10] | outcome [11] | outcome [12] | outcome [13] | Potency [14]

CC(=O)OC(C)(C)Cc1ccccc1
inactive: outcome [1] | outcome [2] | Potency [3] | Potency [4] | Potency [5] | Potency [6] | outcome [7] | Potency [8] | outcome [9] | outcome [10] | outcome [12] | outcome [13]

Nc1ccc(S(=O)(=O)Nc2ccccn2)cc1
inactive: outcome [1] | outcome [2] | Potency [3] | Potency [4] | Potency [5] | Potency [6] | Potency [8] | Potency [18] | outcome [9] | outcome [10] | outcome [11] | outcome [12] | Potency [14]

CCCCCCCCCCCCC
inactive: outcome [1] | outcome [2] | Potency [3] | Potency [4] | Potency [5] | Potency [6] | Potency [8] | outcome [9] | outcome [10] | outcome [11] | outcome [12] | outcome [13] | Potency [14]

COc1cccc2sc(N)nc12
inactive: outcome [1] | outcome [2] | Potency [3] | Potency [4] | Potency [5] | Potency [6] | outcome [7] | Potency [8] | Potency [19] | outcome [9] | Potency [15] | outcome [16] | outcome [10] | outcome [11] | outcome [12] | outcome [13] | Potency [14] | Potency [17]

CCCCCC(=O)OCC
inactive: outcome [1] | outcome [2] | Potency [3] | Potency [4] | Potency [5] | Potency [6] | Potency [8] | outcome [9] | outcome [10] | outcome [11] | outcome [13] | Potency [14]

O=C(O)/C=C/c1ccccc1
inactive: outcome [1] | outcome [2] | Potency [3] | Potency [4] | Potency [5] | Potency [6] | Potency [8] | outcome [9] | Potency [15] | outcome [16] | outcome [10] | outcome [11] | outcome [12] | outcome [13] | Potency [17]

CCOC(=O)C(=O)c1csc(NC=O)n1
inactive: outcome [1] | outcome [2] | Potency [3] | Potency [4] | Potency [6] | outcome [7] | Potency [8] | outcome [9] | outcome [10] | outcome [12] | outcome [13] | Potency [14]

Cc1cccc(Nc2ccncc2S(=O)(=O)NC(=O)NC(C)C)c1
inactive: outcome [1] | outcome [2] | Potency [3] | Potency [4] | Potency [5] | Potency [6] | outcome [7] | Potency [8] | outcome [9] | Potency [15] | outcome [16] | outcome [10] | outcome [11] | outcome [12] | outcome [13] | Potency [14] | Potency [17]

Nc1cc(C(=O)O)ccc1Cl
inactive: outcome [1] | outcome [2] | Potency [3] | Potency [4] | Potency [5] | Potency [6] | outcome [7] | Potency [8] | outcome [9] | outcome [10] | outcome [11] | outcome [12] | Potency [14]

CCCCCCCCCCCCCCCCI
inactive: activity change, negative = cytotoxicity [1] 14.9% [at 15.8 µM] | activity change, negative = cytotoxicity [2] -0.67% [at 19 µM] | activity, negative = inhibition [3] -6.93% [at 19 µM] | Potency [4] | activity change, negative = inhibition [6] 0.965% [at 23.6 µM] | activity change, negative = cytotoxicity [8] -13% [at 19 µM] | viability change, negative = cytotoxic [9] -0.222% [at 19 µM] | activity, negative = inhibition [15] -7.26% [at 19 µM] | activation [16] -1.58% [at 19 µM] | activation [10] -19.7% [at 19 µM] | activation (H2AX phosphorylation) [12] 0.0964% [at 31.6 µM] | activation [13] 0.543% [at 15.8 µM] | activity change, negative = cytotoxicity [14] -0.0372% [at 31.6 µM] | activity, negative = inhibition [17] 4.33% [at 19 µM]
